# Results filed as inconclusive are left out. Entries that show only a call come without a potency. Activity calls are given as the source filed them. Calls follow the shape of the dose curve; as a rule, active = well fitted cell-killing curve with a large enough effect; inconclusive = small, poorly fitted or top-dose-only effect; inactive = flat fitted curve, though single readings scatter.
# What was measured:
# [1] = Cell Viability - LYMP2-025 (AID 976); settings: LYMP2-025 lymphoblastoid cell viability; series mostly up to 92.2 µM
# In short: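 CellTiter-Glo luminescence (cellular ATP) after 24 h compound exposure at 37 C; LYMP2-025 human lymphoblastoid cells, 2500/well, complete medium. Tetraoctylammonium bromide positive control. AC50 by Hill equation fit of qHTS concentration-response.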
# [2] = Cell Viability - LYMP2-002 (AID 977); settings: LYMP2-002 lymphoblastoid cell viability, qHTS; series mostly up to 92.2 µM
# In short: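 Human lymphoblastoid cells (2500/well) in complete medium were preincubated 5 hr at 37 C, then exposed to compounds for 24 hr at 37 C. Intracellular ATP was read by CellTiter-Glo luminescence; AC50 came from Hill-equation concentration-response fits.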
# [3] = Cell Viability - LYMP2-006 (AID 978); settings: LYMP2-006 lymphoblastoid cell viability, qHTS; series mostly up to 92.2 µM; also: nearly all actives have a fitted effect of over 60% in size
# In short: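 Concentration-dependent loss of intracellular ATP in a human lymphoblastoid line after 24 hr treatment at 37 C was measured by CellTiter-Glo luminescence, with AC50 values obtained from standard Hill-equation modelling.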
# [4] = Cell Viability - LYMP2-007 (AID 979); settings: LYMP2-007 lymphoblastoid cell viability; series mostly up to 92.2 µM;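 also: cells exposed to compound for 24 h before reading; nearly all actives have a fitted effect of over 60% in size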
# In short: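 qHTS cytotoxicity: 2500 cells/well, 5 hr 37 C settle, compound 24 hr 37 C, CellTiter-Glo 30 min RT, luminescence. Decrease in ATP = toxicity. AC50 by standard Hill equation; tetraoctylammonium bromide positive control.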
# [5] = Cell Viability - LYMP2-008 (AID 980); settings: LYMP2-008 lymphoblastoid cell viability, qHTS; series mostly up to 92.2 µM; also: nearly all actives have a fitted effect of over 60% in size
# In short: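 Luminescent ATP read-out (CellTiter-Glo, 30 min RT) after 24 hr compound exposure at 37 C of human lymphoblastoid cells in complete medium. Decrease in ATP taken as cytotoxicity; AC50 derived by standard Hill fit of qHTS concentration-response data.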
# [6] = Cell Viability - LYMP2-010 (AID 981); settings: LYMP2-010 lymphoblastoid cell viability, qHTS; series mostly up to 92.2 µM; also: nearly all actives have a fitted effect of over 55% in size
# In short: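 qHTS cytotoxicity, 1536-well: 2500 cells/well, 5 hr settle, 24 hr compound at 37 C, CellTiter-Glo 30 min RT, luminescence read. Decrease in ATP = toxicity; AC50 via standard Hill equation. Positive control tetraoctylammonium bromide.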
# [7] = Cell Viability - LYMP2-012 (AID 982); settings: LYMP2-012 lymphoblastoid cell viability qHTS; series mostly up to 92.2 µM;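 also: cellular ATP by luciferase luminescence where a drop means cytotoxicity; cells exposed to compound for one day before reading; nearly all actives have a fitted effect of over 55% in size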
# [8] = Cell Viability - LYMP2-014 (AID 983); settings: LYMP2-014 lymphoblastoid cells, viability qHTS; series mostly up to 92.2 µM; also: nearly all actives have a fitted effect of over 50% in size
# In short: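 2500 cells/well, 5 hr 37 C; cpd 24 hr 37 C, complete medium; CellTiter-Glo 30 min RT, luminescence; ATP loss = toxicity; AC50 via Hill eqn; tetraoctylammonium bromide positive control.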
# [9] = Cell Viability - LYMP2-016 (AID 984); settings: LYMP2-016 lymphoblastoid cell viability, qHTS; series mostly up to 92.2 µM; also: nearly all actives have a fitted effect of over 55% in size
# In short: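 Acute toxicity in a Coriell human lymphoblastoid line is scored as loss of intracellular ATP over 24 h of treatment in complete medium. CellTiter-Glo signal is fitted across concentrations with the Hill equation to give AC50.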
# [10] = Cell Viability - LYMP2-018 (AID 985); settings: LYMP2-018 lymphoblastoid cells, viability (qHTS); series mostly up to 92.2 µM; also: nearly all actives have a fitted effect of over 50% in size
# In short: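 2500 cells/well; 5 hr 37 C; cmpd 24 hr 37 C, complete medium; CellTiter-Glo 30 min RT; luminescence. Tetraoctylammonium bromide positive control. AC50 via Hill fit.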
# Potency is read from the fitted curve at half-maximal effect.
SMILES,Potency [1],Potency [2],Potency [3],Potency [4],Potency [5],Potency [6],Potency [7],Potency [8],Potency [9],Potency [10]
CN(C)/N=N/c1nc[nH]c1C(N)=O,inactive,inactive,inactive,inactive,inactive,inactive,inactive,inactive,inactive,inactive
CC(O)C(=O)O (configuration not stated),inactive,inactive,inactive,inactive,inactive,inactive,inactive,inactive,inactive,inactive
CCCCCCc1ccc(O)cc1O,inactive,inactive,inactive,inactive,inactive,inactive,inactive,inactive,inactive,inactive
C=CCc1ccc(O)c(OC)c1,inactive,inactive,inactive,inactive,inactive,inactive,inactive,inactive,inactive,inactive
CC(=O)O[C@]1(C(C)=O)CC[C@H]2[C@@H]3C[C@H](C)C4=CC(=O)CC[C@]4(C)[C@H]3CC[C@@]21C,,,39.8 µM (active),39.8 µM (active),39.8 µM (active),31.6 µM (active),31.6 µM (active),,39.8 µM (active),39.8 µM (active)
COc1cccc2c1C(=O)c1c(O)c3c(c(O)c1C2=O)C[C@@](O)(C(C)=O)C[C@@H]3O[C@H]1C[C@H](N)[C@H](O)[C@H](C)O1,,,,,,0.199 µM (active),0.158 µM (active),,,0.158 µM (active)
CC/C(=C(/CC)c1ccc(O)cc1)c1ccc(O)cc1,inactive,inactive,inactive,inactive,inactive,,,inactive,inactive,inactive
O=C1OC(c2ccc(O)cc2)(c2ccc(O)cc2)c2ccccc21,inactive,inactive,inactive,inactive,inactive,inactive,inactive,inactive,inactive,inactive
C[C@]12CC[C@@H]3c4ccc(O)cc4CC[C@H]3[C@@H]1CC[C@@H]2O,inactive,,inactive,inactive,inactive,inactive,inactive,inactive,inactive,
NC(=NCCCCCCN=C(N)/N=C(\N)Nc1ccc(Cl)cc1)/N=C(\N)Nc1ccc(Cl)cc1,,,39.8 µM (active),39.8 µM (active),39.8 µM (active),39.8 µM (active),39.8 µM (active),39.8 µM (active),50.1 µM (active),39.8 µM (active)
CC(C)(C)CC(C)(C)c1ccc(OCCOCC[N+](C)(C)Cc2ccccc2)cc1,39.8 µM (active),25.1 µM (active),25.1 µM (active),25.1 µM (active),31.6 µM (active),31.6 µM (active),20 µM (active),31.6 µM (active),31.6 µM (active),25.1 µM (active)
O=C(O)CCCCC(=O)O,inactive,inactive,inactive,inactive,inactive,inactive,inactive,inactive,inactive,inactive
Oc1c(I)cc(Cl)c2cccnc12,inactive,,,,,50.1 µM (active),,,,
Oc1ccc(O)cc1,inactive,,,,50.1 µM (active),39.8 µM (active),50.1 µM (active),inactive,inactive,
O=c1ccc2ccccc2o1,inactive,inactive,inactive,inactive,inactive,inactive,inactive,inactive,inactive,inactive
Oc1c(Cl)cc(Cl)cc1Sc1cc(Cl)cc(Cl)c1O,,,,,31.6 µM (active),50.1 µM (active),,,39.8 µM (active),
CC(=O)Oc1ccc(C(c2ccc(OC(C)=O)cc2)c2ccccn2)cc1,inactive,inactive,inactive,inactive,inactive,inactive,inactive,inactive,inactive,inactive
C=C(CC)C(=O)c1ccc(OCC(=O)O)c(Cl)c1Cl,,,,,,39.8 µM (active),39.8 µM (active),,39.8 µM (active),39.8 µM (active)
COc1cccc2c1C(=O)c1c(O)c3c(c(O)c1C2=O)C[C@@](O)(C(=O)CO)C[C@@H]3O[C@H]1C[C@H](N)[C@H](O)[C@H](C)O1,0.501 µM (active),0.251 µM (active),,1 µM (active),,0.251 µM (active),0.199 µM (active),0.316 µM (active),0.251 µM (active),0.158 µM (active)
Nc1ccc(C(=O)O)cc1,inactive,inactive,inactive,inactive,inactive,inactive,inactive,inactive,inactive,inactive
COC1=CC(=O)C[C@@H](C)[C@]12Oc1c(Cl)c(OC)cc(OC)c1C2=O,inactive,inactive,inactive,inactive,inactive,inactive,inactive,inactive,inactive,inactive

# Source: PubChem BioAssay (NCATS)
